# Bioassay records deposited in PubChem BioAssay by National Center for Advancing Translational Sciences (NCATS).
# Shown are actives, neighbours in structure and some others; about 3.2% of the full set was active somewhere.
# Bst PK mod: Pyruvate Kinase; purified pyruvate kinase, luminescence ATP production; ribose 5-phosphate activator present at AC10; Potency, µM; 1.2% of 51,000 active; AID 361, 2006; in the data active = potency below about 11 µM;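 the screen sought inhibitors and activators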;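 note: scaled between full activation by ribose 5 phosphate and full inhibition by luteolin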
# Luciferase inh: qHTS Assay for Inhibitors of Firefly Luciferase; purified firefly luciferase, luminescence, 8 min; Potency, µM (highest dose often 57.1 µM), for the others: at the top dose activity change, negative = inhibition, hits mostly inhibitors; 2.2% of 72,000 active; AID 411, 2009; active = well fitted inhibition curve with a large enough effect; note: % is set by controls: 0 for no effect and ±100 for the full control effect; nearly all actives have a fitted effect of over 40% in size
# Target sequence (P08659 whole entry, looked up): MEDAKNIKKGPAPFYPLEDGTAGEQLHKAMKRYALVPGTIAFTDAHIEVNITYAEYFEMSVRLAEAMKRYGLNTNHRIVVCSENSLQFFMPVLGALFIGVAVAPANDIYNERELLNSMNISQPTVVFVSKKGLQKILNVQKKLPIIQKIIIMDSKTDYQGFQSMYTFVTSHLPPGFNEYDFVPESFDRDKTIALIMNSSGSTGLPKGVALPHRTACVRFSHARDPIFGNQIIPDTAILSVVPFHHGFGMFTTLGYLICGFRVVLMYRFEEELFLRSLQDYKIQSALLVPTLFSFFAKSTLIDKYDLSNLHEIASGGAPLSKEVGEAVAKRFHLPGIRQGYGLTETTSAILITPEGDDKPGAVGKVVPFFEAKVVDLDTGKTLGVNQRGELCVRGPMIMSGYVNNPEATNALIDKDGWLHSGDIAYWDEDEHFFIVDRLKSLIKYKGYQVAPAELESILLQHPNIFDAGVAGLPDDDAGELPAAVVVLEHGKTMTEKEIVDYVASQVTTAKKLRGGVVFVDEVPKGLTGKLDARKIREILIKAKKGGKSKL
#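 Firefly luciferase (PKLight detection mix) with 10 uM ATP in pH 7.2 imidazole buffer (KCl, MgCl2, Tween 20, BSA). Compounds tested across a concentration series (qHTS). Luminescence read after 8 min at ambient temperature.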
# GBA mod: Glucocerebrosidase; Potency, µM; AID 360, 2006; purified enzyme, resorufin glucoside fluorescence (screen aimed at inhibitors), 20 min; 1.1% of 48,000 active; Lysosomal acid glucosylceramidase (Homo sapiens), P04062; in the data active = potency below about 15 µM;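 note: the screen sought inhibitors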
#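 Normal human glucocerebrosidase (0.2 nM final) was assayed with resorufin β-D-glucopyranoside (30 uM final) in 50mM citric acid/KH2PO4, 10mM sodium taurocholate, 0.01% tween-20, pH 5.9. Compounds were titrated; fluorescence (Ex 548, Em 600) read after 20 min at RT.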
# * hit, by the source's call; i = inactive; . = not tested or not shown; ! = not confirmed by another sample; [ ] = another dose, or the depositor's remark. Potency is the fitted concentration of half-maximal effect.
SMILES,Bst PK mod,Luciferase inh,GBA mod
CC1(C)CN=C(Nc2nc3ccccc3s2)S1,.,15.8µM*,>76.9
COc1cccc(OC)c1C1=NCC(=O)Nc2c1oc1ccc(Br)cc21,.,-0.9%,.
C/C=C1\C[C@H](C)[C@](O)(CO)C(=O)OCC2=CCN3CC[C@@H](OC1=O)[C@@H]23,.,0.5%[11.4 µM],.
COC[C@@H]1OC(=O)c2coc3c2[C@]1(C)C1=C(C3=O)[C@H]2CCC(=O)[C@]2(C)C[C@@H]1OC(C)=O,.,-5.8%,.
C[C@]12CC[C@H](O)C[C@@H]1CC[C@H]1[C@H]2CC[C@]2(C)[C@H](C(=O)CO)CC[C@@H]12,.,-6.7%,.
CO[C@@H]([CH2][Hg])CN1C(=O)c2ccccc2S1(=O)=O.Cn1c(=O)c2nc[nH]c2n(C)c1=O,.,-7.2%[11.4 µM],.
CCOc1ccc(-c2cc(C(=O)N3CCC4(CC3)OCCO4)c3ccccc3n2)cc1,0.71*,0.631µM*,.
N#CC(C#N)=Cc1cc(O)c(O)c(O)c1,.,-3.5%,.
O=C(c1cc2ccccc2oc1=O)N1CCC2(CC1)OCCO2,>57,4.6%,>76.9
CN1C(=O)N(C)C(=O)C2(Cc3c(nc4ccccn4c3=O)N3CCc4ccccc4C32)C1=O (centres undefined),>57,3.9%,>76.9
N[C@@H](Cc1cc(O)c(O)cc1O)C(=O)O,.,-3.7%,.
N#C/C(=C\c1ccc(O)c(O)c1)C(N)=S,.,25.1µM*!,.
NNCc1cccc(O)c1,.,31.6µM*,.
Cc1ccc(C(=O)Nc2nc3ccccc3n2CCN2CCCC2)cc1,.,12.6µM*,.
O=C(O)[C@@H]1[C@H](C(=O)O)[C@]2(Cl)C(Cl)=C(Cl)[C@@]1(Cl)C2(Cl)Cl,.,0.3%[11.4 µM],.
CCNC(C)(C)[C@@H](SS)c1ccc(Br)cc1,.,2.4%[11.4 µM],.
CCCCCn1c(N)c(C(=O)NCCN2CCOCC2)c2nc3ccccc3nc21,>57,-8.6%,i
O=C(O)c1cc[c]([Hg][Cl])cc1,.,15.8µM*,.
CC1CCN2c3nc4ccccn4c(=O)c3CC3(C(=O)N(C)C(=O)N(C)C3=O)C2C1 (centres undefined),>57,0.7%,>76.9
CN(C)CS/C(N)=N/[C@H](O)C(Cl)(Cl)Cl,.,4.2%[11.4 µM],.
CC1=C2[C@@H]3OC(=O)[C@H](C)[C@H]3CC[C@@]2(C)C=CC1=O,.,-2.7%[11.4 µM],.
COc1cc2c(cc1OC)-c1c(O)c(OC)cc3c1[C@@H](C2)N(C)CC3,.,-1.0%[11.4 µM],.
CN1C(=O)N(C)C(=O)C2(Cc3c(nc4ccccn4c3=O)N3CCC(Cc4ccccc4)CC32)C1=O (centres undefined),>57,1.3%,13.3*
CN1C[C@@H](CNC(=O)OCc2ccccc2)C[C@H]2c3cccc4c3c(cn4C)C[C@@H]21,.,-1.4%,.
CC(C)[C@H]1C(=O)N2CCC[C@@H]2[C@]2(O)O[C@@](NC(=O)[C@H]3C=C4c5cccc6[nH]cc(c56)C[C@H]4N(C)C3)(C(C)C)C(=O)N12,.,-1.1%[11.4 µM],.
NC(=O)c1ccc(C(=O)Nc2ccc([As](=O)(O)O)cc2)cc1,.,-0.9%[11.4 µM],.
CC(=O)[C@@H]1CC[C@@H]2[C@H]3CC[C@H]4C[C@@H](O)CC[C@]4(C)[C@@H]3C(=O)C[C@]21C,.,0.8%,.
O=C1CN=C(c2ccccc2)c2oc3ccc(Br)cc3c2N1,>57,-3.6%,3.26*
Cn1cnc2cc(NC(=O)c3ccc(Cl)cc3)ccc21,.,12.6µM*,.
Cc1cccn2c(=O)c3c(nc12)N1CCC(Cc2ccccc2)CC1C1(C3)C(=O)N(C)C(=O)N(C)C1=O (centres undefined),>57,1.9%,6.33*
